{"source": "PubChem BioAssay (NCATS)", "key": {"[1]": {"assay": "qHTS Screen of the MIPE 4.0 Collection Against Ewings Sarcoma (TC71) (AID 1259253); further: nearly all actives have a fitted effect of over 40% in size; further: potency means the concentration at half of the fitted maximal effect", "method_in_brief": "(§1)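 Measured: ATP luminescence (CellTiter-Glo) 10 min after reagent addition, following 48 h drug treatment. Relative luciferase units converted to percent activity, with no-cell wells as full and DMSO wells as zero inhibition.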"}, "[2]": {"assay": "qHTS Screen of the MIPE 4.0 Collection Against Ewings Sarcoma (TC32) (AID 1259256)", "method_in_brief": "as §1"}, "[3]": {"assay": "qHTS Screen of the MIPE 4.0 Collection Against Ewings Sarcoma (EW8) (AID 1259255)", "method_in_brief": "as §1"}, "[4]": {"assay": "Identifying Small Molecule Inhibitors of Pancreatic Cancer Stem Cells (A2780, Spheroid) (AID 1259357)", "conditions": "Potency: A2780 spheroid viability", "method_in_brief": "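Spheroids grown 14 days in stem cell media on hydrogel-coated nonadherent plates; 2D lines seeded directly. Compounds added after 4 h attachment, 48 h at 37C, 5% CO2; CellTiter-Glo luminescence normalized to DMSO (no inhibition) and no-cell wells (full inhibition).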"}, "[5]": {"assay": "Identifying Small Molecule Inhibitors of Pancreatic Cancer Stem Cells (Panc1, Adherent) (AID 1259362)", "conditions": "Potency: viability", "method_in_brief": "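Viability is scored by CellTiter-Glo luminescence 48 h after dosing, expressed as percent activity against vehicle and no-cell references. Spheroid formats rely on cells cultured 14 days in stem cell media beforehand.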"}}, "note": "Inconclusive results are not listed. Active and inactive are the calls of the source. The call rests on the fitted dose curve; in most records, active means well fitted curve in the direction sought with a large enough effect; inconclusive means small, poorly fitted or top-dose-only effect, or another doubt; inactive means no such curve, though single readings can be large; an effect the other way counts as inactive or inconclusive. Wherever Potency is given: potency means the concentration at half of the fitted maximal effect."}
{"smiles": "O=S(=O)(O)c1ccc2cc(N=Nc3cc(S(=O)(=O)O)c4cccnc4c3O)ccc2c1", "values": [{"measurement": "Potency", "setting": "[1]", "value": "14.8 µM (active)"}, {"measurement": "Potency", "setting": "[2]", "value": "16.6 µM (active)"}]}
{"smiles": "NC(=O)c1nnn(Cc2cc(Cl)c(C(=O)c3ccc(Cl)cc3)c(Cl)c2)c1N", "values": [{"measurement": "Potency", "setting": "[1]", "value": "18.7 µM (active)"}, {"measurement": "Potency", "setting": "[2]", "value": "20.9 µM (active)"}]}
{"smiles": "CC1C(=O)OC2C(O)C34C5CC(C(C)(C)C)C36C(OC(=O)C6O)OC4(C(=O)O5)C12O", "note": "(centres undefined)", "values": [{"measurement": "Potency", "setting": "[1]", "value": "14.8 µM (active)"}, {"measurement": "Potency", "setting": "[2]", "value": "inactive"}]}
{"smiles": "CN1[C@H]2CC[C@H]1CC(OC(=O)c1c[nH]c3ccccc13)C2", "note": "(some centres undefined)", "values": [{"measurement": "Potency", "setting": "[1]", "value": "18.7 µM (active)"}, {"measurement": "Potency", "setting": "[2]", "value": "3.32 µM (active)"}]}
{"smiles": "COc1ccc(CCC(=O)Nc2nc3ccc(Cl)cc3s2)cc1OC", "values": [{"measurement": "Potency", "setting": "[1]", "value": "18.7 µM (active)"}, {"measurement": "Potency", "setting": "[2]", "value": "13.2 µM (active)"}]}
{"smiles": "O=C(NCCCCN1CCOCC1)c1cc2ccccc2o1", "values": [{"measurement": "Potency", "setting": "[1]", "value": "inactive"}, {"measurement": "Potency", "setting": "[2]", "value": "inactive"}]}
{"smiles": "Cc1cc(CS(=O)(=O)c2ccccc2)cc(OCc2ccc(CN3CCC[C@H]3CO)cc2)c1", "values": [{"measurement": "Potency", "setting": "[1]", "value": "20.9 µM (active)"}, {"measurement": "Potency", "setting": "[2]", "value": "20.9 µM (active)"}]}
{"smiles": "COc1ccc(-c2oc3c(CC=C(C)C)c(O)cc(O)c3c(=O)c2O)cc1", "values": [{"measurement": "Potency", "setting": "[1]", "value": "18.7 µM (active)"}, {"measurement": "Potency", "setting": "[2]", "value": "23.5 µM (active)"}]}
{"smiles": "O=C(CCCN1CCN(c2ccc(F)cc2)CC1)NC1c2ccccc2CSc2ccccc21", "note": "(centres undefined)", "values": [{"measurement": "Potency", "setting": "[1]", "value": "16.6 µM (active)"}, {"measurement": "Potency", "setting": "[2]", "value": "16.6 µM (active)"}]}
{"smiles": "Cc1c(-c2cccc3c(CCCOc4cccc5ccccc45)c(C(=O)O)n(Cc4cccnc4)c23)c(COc2ccc(N3CCN([S+](=O)([O-])N(C)C)CC3)cc2)nn1C", "values": [{"measurement": "Potency", "setting": "[1]", "value": "20.9 µM (active)"}, {"measurement": "Potency", "setting": "[2]", "value": "18.7 µM (active)"}]}
{"smiles": "CC(C)(O)CC(=O)NCCn1ccc2ncnc(Nc3ccc(Oc4cccc(C(F)(F)F)c4)c(Cl)c3)c21", "values": [{"measurement": "Potency", "setting": "[1]", "value": "26.4 µM (active)"}, {"measurement": "Potency", "setting": "[2]", "value": "26.4 µM (active)"}]}
{"smiles": "Cc1cnc(CNC(=O)c2c(=O)c3ccc(N4CCCN(C)CC4)nc3n3c2sc2ccccc23)cn1", "values": [{"measurement": "Potency", "setting": "[1]", "value": "7.24 µM (active)"}, {"measurement": "Potency", "setting": "[2]", "value": "inactive"}]}
{"smiles": "COc1cc(Nc2nc3ccccc3nc2NS(=O)(=O)c2ccc(NC(=O)c3ccc(C)c(OC)c3)cc2)cc(OC)c1", "values": [{"measurement": "Potency", "setting": "[1]", "value": "20.9 µM (active)"}, {"measurement": "Potency", "setting": "[2]", "value": "18.7 µM (active)"}]}
{"smiles": "CC1=C(CC(=O)O)c2cc(F)ccc2C1=Cc1ccc(S(C)=O)cc1", "note": "(centres undefined)", "values": [{"measurement": "Potency", "setting": "[1]", "value": "1.32 µM (active)"}, {"measurement": "Potency", "setting": "[2]", "value": "1.48 µM (active)"}]}
{"smiles": "O=C(Nc1cccc2c(=O)cc(-c3nn[nH]n3)oc12)c1ccc(OCCCCc2ccccc2)cc1", "values": [{"measurement": "Potency", "setting": "[1]", "value": "18.7 µM (active)"}, {"measurement": "Potency", "setting": "[2]", "value": "18.7 µM (active)"}]}
{"smiles": "CCCCC[C@H](O)C=C[C@H]1[C@H](O)CC(=O)[C@H]1CC=CCCCC(=O)O", "values": [{"measurement": "Potency", "setting": "[1]", "value": "18.7 µM (active)"}, {"measurement": "Potency", "setting": "[2]", "value": "20.9 µM (active)"}]}
{"smiles": "CC(=O)O[C@]1(C(C)=O)CC[C@H]2[C@@H]3C=C(Cl)C4=CC(=O)[C@@H]5C[C@H]5[C@]4(C)[C@@H]3CC[C@@]21C", "values": [{"measurement": "Potency", "setting": "[1]", "value": "13.2 µM (active)"}, {"measurement": "Potency", "setting": "[2]", "value": "16.6 µM (active)"}]}
{"smiles": "CC(C)N(CCCNC(=O)Nc1ccc(C(C)(C)C)cc1)C[C@H]1O[C@@H](n2cc(Br)c3c(N)ncnc32)[C@H](O)[C@H]1O", "values": [{"measurement": "Potency", "setting": "[1]", "value": "18.7 µM (active)"}, {"measurement": "Potency", "setting": "[2]", "value": "20.9 µM (active)"}]}
{"smiles": "CCn1c(-c2nonc2N)nc2cncc(CNC3CCNCC3)c21", "values": [{"measurement": "Potency", "setting": "[1]", "value": "inactive"}, {"measurement": "Potency", "setting": "[2]", "value": "14.8 µM (active)"}]}
{"smiles": "CCOC(=O)[C@H]1O[C@H]1C(=O)N[C@@H](CC(C)C)C(=O)NCCC(C)C", "values": [{"measurement": "Potency", "setting": "[1]", "value": "2.96 µM (active)"}, {"measurement": "Potency", "setting": "[2]", "value": "18.7 µM (active)"}]}
{"smiles": "CC1(COc2ccc3c(c2)ncn3-c2ccc3cccc(N4CCC(N)CC4)c3n2)COC1", "values": [{"measurement": "Potency", "setting": "[1]", "value": "inactive"}, {"measurement": "Potency", "setting": "[2]", "value": "inactive"}]}
{"smiles": "CCCCCCCCCCCCCC(=O)N[C@H](CO)[C@H](O)c1ccc([N+](=O)[O-])cc1", "values": [{"measurement": "Potency", "setting": "[1]", "value": "inactive"}, {"measurement": "Potency", "setting": "[3]", "value": "inactive"}, {"measurement": "Potency", "setting": "[4]", "value": "inactive"}, {"measurement": "Potency", "setting": "[5]", "value": "inactive"}]}
{"smiles": "C[C@@]1(c2cc(-c3cncnc3)c(F)cc2F)CCSC(N)=N1", "values": [{"measurement": "Potency", "setting": "[1]", "value": "inactive"}, {"measurement": "Potency", "setting": "[2]", "value": "inactive"}]}
{"smiles": "Nc1[nH]nc2nnc(-c3c(-c4ccccc4)nn4ccccc34)cc12", "values": [{"measurement": "Potency", "setting": "[1]", "value": "8.33 µM (active)"}, {"measurement": "Potency", "setting": "[2]", "value": "11.8 µM (active)"}]}
{"smiles": "CC(=O)N1CCN(c2ccc(OCc3nn(C)c(C)c3-c3cccc4c(CCCOc5cc(C)c(Cl)c(C)c5)c(C(=O)O)n(Cc5cccnc5)c34)cc2)CC1", "values": [{"measurement": "Potency", "setting": "[1]", "value": "20.9 µM (active)"}, {"measurement": "Potency", "setting": "[2]", "value": "20.9 µM (active)"}]}
{"smiles": "C=C[C@@H]1CN2CCC1C[C@@H]2C(O)c1ccnc2ccc(OC)cc12", "note": "(some centres undefined)", "values": [{"measurement": "Potency", "setting": "[1]", "value": "4.18 µM (active)"}, {"measurement": "Potency", "setting": "[2]", "value": "1.18 µM (active)"}]}
{"smiles": "O=C1NC(=O)C(c2cnc3ccccn23)=C1c1cn2c3c(cccc13)CN(C(=O)N1CCOCC1)CC2", "values": [{"measurement": "Potency", "setting": "[1]", "value": "23.5 µM (active)"}, {"measurement": "Potency", "setting": "[2]", "value": "16.6 µM (active)"}]}
{"smiles": "CN1CCC(COc2cnc(-c3cccc(Cn4nc(-c5cccc(C#N)c5)ccc4=O)c3)nc2)CC1", "values": [{"measurement": "Potency", "setting": "[1]", "value": "13.2 µM (active)"}, {"measurement": "Potency", "setting": "[2]", "value": "20.9 µM (active)"}]}
{"smiles": "COc1cc2ncnc(Nc3cc(Br)c(O)c(Br)c3)c2cc1OC", "values": [{"measurement": "Potency", "setting": "[1]", "value": "0.059 µM (active)"}, {"measurement": "Potency", "setting": "[2]", "value": "0.418 µM (active)"}]}
{"smiles": "C=C1[C@H](n2cnc3c(=O)[nH]c(N)nc32)C[C@H](O)[C@H]1CO", "values": [{"measurement": "Potency", "setting": "[1]", "value": "14.8 µM (active)"}, {"measurement": "Potency", "setting": "[2]", "value": "inactive"}]}
{"smiles": "O=C(O)CCC=CCC[C@@H]1[C@H](N2CCCCC2)[C@@H](O)C[C@@H]1OCc1ccc(-c2ccccc2)cc1", "values": [{"measurement": "Potency", "setting": "[1]", "value": "inactive"}, {"measurement": "Potency", "setting": "[2]", "value": "inactive"}]}
{"smiles": "CCOC(=O)[C@H](CCc1ccccc1)N[C@@H](C)C(=O)N1CCCC1C(=O)O", "note": "(some centres undefined)", "values": [{"measurement": "Potency", "setting": "[1]", "value": "16.6 µM (active)"}, {"measurement": "Potency", "setting": "[2]", "value": "16.6 µM (active)"}]}
{"smiles": "C=CC[N+]1([C@H]2C[C@H]3[C@@H]4CC[C@H]5C[C@H](O)[C@@H](N6CCOCC6)C[C@]5(C)[C@@H]4CC[C@]3(C)[C@H]2OC(C)=O)CCCC1", "values": [{"measurement": "Potency", "setting": "[3]", "value": "inactive"}]}
{"smiles": "Cc1ccc(S(=O)(=O)Nc2nc3ccccc3nc2Nc2ccc3nsnc3c2)cc1", "values": [{"measurement": "Potency", "setting": "[1]", "value": "12.9 µM (active)"}, {"measurement": "Potency", "setting": "[2]", "value": "16.2 µM (active)"}]}
